Source: PubChem BioAssay (NCI)
About 79,000 compounds went through this panel and 15% of them were active in at least one assay; those are over-represented in the sample as a whole. Activity calls are given as the source filed them. Cut-off read from the data, not from the text of the source: active = growth inhibition above about 70%; inactive = the rest.

How the values were obtained:
[1] = NCI Yeast Anticancer Drug Screen. Data for the rad50 strain (AID 155);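 note: 0% = growth of vehicle-only cultures of the same strain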; settings: S. cerevisiae rad50 strain growth inhibition; at 50.0 µM; hits give high values
Summary of the method: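 Compounds were tested on a yeast strain with an engineered DNA damage repair alteration; the reported value is growth inhibition normalised to vehicle treatment.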

[2] = NCI Yeast Anticancer Drug Screen. Data for the mec2-1 strain (AID 157); settings: S. cerevisiae mec2-1 strain, at 50.0 µM, hits give high values
Summary of the method: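 Cells of the genetically defined mec2-1 yeast strain are incubated with test compound. Inhibition of growth is calculated against vehicle-treated controls.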

[3] = NCI Yeast Anticancer Drug Screen. Data for the sgs1 mgt1 strain (AID 161);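 note: 0% = growth of cultures given vehicle only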; settings: S. cerevisiae sgs1 mgt1 strain, at 50.0 µM, hits give high values
Summary of the method: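 Test agents were incubated with a DNA-repair-mutant yeast strain. Growth was then read and compared against vehicle-treated controls.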

[4] = NCI Yeast Anticancer Drug Screen. Data for the cln2 rad14 strain (AID 165);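 note: 0% = growth equal to vehicle treated cultures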; settings: S. cerevisiae cln2 rad14 strain, at 50.0 µM, hits give high values
Summary of the method: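 The screen exposed genetically defined yeast (cln2 rad14) to test compounds and scored growth inhibition relative to vehicle-treated controls.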

[5] = NCI Yeast Anticancer Drug Screen. Data for the bub3 strain (AID 167); settings: S. cerevisiae bub3 mutant strain, at 50.0 µM, hits give high values
Summary of the method: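 Growth of a checkpoint-deficient yeast mutant is measured after compound exposure. Values represent inhibition relative to vehicle.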

[6] = NCI Yeast Anticancer Drug Screen. Data for the mlh1 rad18 strain (AID 175); settings: S. cerevisiae mlh1 rad18 strain growth inhibition; at 50.0 µM; hits give high values
Summary of the method: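 Compound-treated yeast growth, normalised to vehicle controls. Strain bears defined DNA repair mutations.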

Measured: growth inhibition

Nc1c2c(nn1-c1ccccc1)C(=O)N(CCc1ccccc1)C2
inactive: [1] 0.25% | [2] 14.2% | [3] -6.05% | [4] -0.65% | [5] -3.25% | [6] -1.4%

COc1ccc(/C=C2\N=C(N/N=C\C(O)C(O)C(O)C(O)CO)NC2=O)cc1 (configuration not stated)
inactive: [1] -7.3% | [2] -0.3% | [3] 9.2% | [4] 5.45% | [5] -3.8% | [6] -49.8%

CCCCCC(C)(C)O
inactive: [1] 7.6% | [2] -6.55% | [3] -3.9% | [4] -40.9% | [5] 4.75% | [6] -4.75%

O=C1CS(=O)(=O)CN1c1ccc(Cl)c(Cl)c1
inactive: [1] -17.4% | [2] -3.35% | [3] -7.65% | [4] 6% | [5] 7% | [6] 3.6%

CCCCOC(=O)C(=O)C(CC(CC)C(=O)c1ccccc1)C(=O)C=C(C)C (configuration not stated)
inactive: [1] -28.9% | [2] -8.5% | [3] -9.55% | [4] -15.2% | [5] -13.6% | [6] 15.2%

C[N+]12CCCCC1CC2 (configuration not stated)
inactive: [1] 29.4% | [2] -5.25% | [3] -7.35% | [4] -39.5% | [5] -40.3% | [6] 9.85%

CCCC(C)(CCC)OC(=O)Nc1cccc2ccccc12
inactive: [1] -3% | [2] -4.2% | [3] -4.4% | [4] -10.7% | [5] 6.95% | [6] 15.2%

O=C(CCCn1ccnc1[N+](=O)[O-])NCCn1cnc([N+](=O)[O-])c1
inactive: [1] 8.9% | [2] 29.6% | [3] 5.2% | [4] 5.75% | [5] -9.4% | [6] 61%

Cn1c(=O)c2[nH]c(/N=N\n3ccc4ccccc43)nc2n(C)c1=O
inactive: [1] 2.1% | [2] 21.6% | [3] -5.6% | [4] -8.85% | [5] 24.6% | [6] 4.1%

Cc1ccccc1N=C(N)NC#N
inactive: [1] -14% | [2] -31.9% | [3] -15.1% | [4] -4.65% | [5] -13.2% | [6] -49.7%

COc1ccc(/C=N/n2cnc3c(sc(=S)n3-c3ccccc3)c2=O)cc1
inactive: [1] 23% | [2] 1.1% | [3] -8.45% | [4] -1.7% | [5] -23.7% | [6] 12.8%

CN(C)c1c(F)c(F)c(N=Nc2ccccc2)c(F)c1F
inactive: [1] 0.75% | [2] -2.6% | [3] 1.15% | [4] -3.15% | [5] 16.8% | [6] -12.1%

COc1cc2c(cc1OC)C(=O)C(C1CCCCC1)NC2 (configuration not stated)
inactive: [1] 20.7% | [2] 9.85% | [3] 8.9% | [4] 0.45% | [5] 16.1% | [6] 30.4%

CN1C(c2ccco2)NC(=O)C12CCN(Cc1ccccc1)CC2 (configuration not stated)
inactive: [1] 24.8% | [2] 7.25% | [3] 15.2% | [4] 10.2% | [5] 16.8% | [6] 16.1%

COc1ccc2nc(Cl)sc2c1
inactive: [1] 32.4% | [2] -17.6% | [3] 41.4% | [4] 21.4% | [5] 42.1% | [6] 13.6%

CC1=C(CCC(C)CO)O[C@H]2C[C@H]3[C@@H]4CC[C@H]5C[C@@H](O)CC[C@]5(C)[C@H]4CC(=O)[C@]3(C)[C@@H]12 (some centres not stated)
active: [3] 84% | [6] 70.8%
inactive: [1] 64.3% | [2] 28.6% | [4] 38.4% | [5] 67.3%

C=CC12COC(=O)CC1CCC(=O)C2 (configuration not stated)
inactive: [1] 4.75% | [2] -10.2% | [3] -14.2% | [4] -19.4% | [5] 13.4% | [6] -5.4%

CS(=O)(=O)Nc1ccc(C(=O)CCN2CCCCCC2)cc1
inactive: [1] -4.35% | [2] 8.9% | [3] -28.9% | [4] -6.6% | [5] -27.5% | [6] -23.1%

CCCCCCCCCC/C=C/c1c(C)[nH]c2ccccc2c1=O
inactive: [1] -11.9% | [2] 8.7% | [3] -6.3% | [4] -6.5% | [5] -8.45% | [6] -11.1%

CC(=O)Nc1ccc(S(=O)(=O)Nc2ccc([N+](=O)[O-])cc2)cc1
inactive: [1] -37.4% | [2] -40% | [3] -22.8% | [4] -8.65% | [5] -31.9% | [6] -36%

CCN(CC)c1ccc(S(=O)(=O)NC(=O)OC)cc1
inactive: [1] 3.55% | [2] -2% | [3] -0.65% | [4] 3.45% | [5] -1.25% | [6] -5.5%

CC(=O)OCC1OC(Cl)C(NS(=O)(=O)Cc2ccccc2)C(OC(C)=O)C1OC(C)=O (configuration not stated)
inactive: [1] 7.6% | [2] 15.7% | [3] 15.7% | [4] 24.6% | [5] 5.35% | [6] 22.4%

C(=C\c1csnn1)/c1cccnc1
inactive: [1] 29.9% | [2] -1.95% | [3] 2.05% | [4] 6.35% | [5] 9.3% | [6] 5.75%

NC(CSSCC(N)=NCC12CC3CC(CC(C3)C1)C2)=NCC12CC3CC(CC(C3)C1)C2
active: [1] 99.4% | [2] 99.5% | [3] 99.5% | [4] 97.4% | [5] 98.8% | [6] 99.2%

OC1CNC(=S)NC1
inactive: [1] -8.85% | [2] -10.2% | [3] -12.6% | [4] -22.2% | [5] -5.2% | [6] 12.9%

CCCCN(CCCC)CCC(O)c1cc(-c2ccc(C(F)(F)F)cc2)nc(-c2ccc(C(F)(F)F)cc2)c1 (configuration not stated)
inactive: [1] 24.3% | [2] -4.9% | [3] -37.6% | [4] -8.7% | [5] -55.6% | [6] -41.2%

COc1ccccc1C(c1ccccc1OC)c1ccccc1C(=O)O
inactive: [1] 14.5% | [2] -3.35% | [3] 5.75% | [4] 15% | [5] 6.05% | [6] 26.9%

O=C(/C=C/c1ccc(O)cc1)NCCc1c[nH]c2ccc(O)cc12
inactive: [1] 0.75% | [2] -10% | [3] 10% | [4] 8.35% | [5] -3.7% | [6] 7.75%

CCN(CC)CCNC(=O)c1c(C)cc(C)cc1C
inactive: [1] -5.1% | [2] 0.2% | [3] -0.3% | [4] -53.2% | [5] -1.95% | [6] 10.8%

CC(C)CC(=O)NS(=O)(=O)c1ccccc1
inactive: [1] -6.15% | [2] 5.05% | [3] -3.05% | [4] 5.2% | [5] -17.4% | [6] -22.2%

CCOC(=O)C(/C=C/C(C)C)(CC)C(=O)OCC
inactive: [1] -8.75% | [2] 11.2% | [3] 8.2% | [4] 44.8% | [5] -6.95% | [6] 24.4%

CCN(CC)CCc1c2c(nc3ccccc13)C(=O)c1cccnc1C2=O
active: [1] 84.3% | [3] 84% | [4] 74.4% | [5] 79.2%
inactive: [2] 66.3% | [6] -21.5%

CC(=O)NNc1nc(C)c(C(/C=C/c2ccc(Cl)cc2)=N/NC(=S)NN)s1
inactive: [1] 34.1% | [2] 20.4% | [3] 45% | [4] 15.8% | [5] 11.8% | [6] 9.75%

COc1ccc(-c2c3c(n(C4OC(COC(C)=O)C(OC(C)=O)C(OC(C)=O)C4OC(C)=O)c(=S)c2C#N)CCCC3)cc1 (configuration not stated)
inactive: [1] -17.9% | [2] -13.2% | [3] 3.4% | [4] 2.05% | [5] -1.95% | [6] -5%

CS(=O)(=O)CC(O)(c1ccccc1)c1ccccc1
inactive: [1] -21.4% | [2] -2.4% | [3] 9.5% | [4] -13.3% | [5] 1.55% | [6] 28.1%

CCOc1ccc(N=Nc2c(C)nn(C(N)=S)c2OCC)cc1
inactive: [1] -54.6% | [2] -21.6% | [3] 11.6% | [4] -38.5% | [5] -5.25% | [6] -7.35%

NC(=S)NNC(=S)NC(=O)c1ccco1
inactive: [1] -39.8% | [2] 5.55% | [3] 5.05% | [4] 14.3% | [5] 22.1% | [6] -18.7%
